Assay results from the OligoGym collection.

These sequences were tested against ADAD1 (assay: pooled miR-30 sensor sort-seq; sequence = guide strand). Details: shRNA.

Compared with TTTAGGACAGTAAACAGTCAGA, TTGCTGTAACAACAGCATGAGT is lower in sensor-assay potency score (higher = more potent): -1 for the first, -1.53 for the second.

First: TTAGTTGATTAAATCTTTCTTT
Second: TTGATTTTTCCATCATAGCAGG
The sensor-assay potency score (higher = more potent) of the first is higher: 0.397 for the first, -0.926 for the second.

First: TTATTCTATTAACACCATCTTT
Second: TTGACTAAGTAAAACATTGGAA
The sensor-assay potency score (higher = more potent) of the first is lower: -0.934 for the first, -0.221 for the second.

First: TCAACTTACATTTAGCTTCTTG
Second: TAAACTAATATGAGGTCTGTTG
The sensor-assay potency score (higher = more potent) of the first is higher: -0.0304 for the first, -1.14 for the second.

First: TAAGAAGAGACCTTCTTGCTGT
Second: TAAACCGACTTAACATTGCAGC
The sensor-assay potency score (higher = more potent) of the first is higher: 0.614 for the first, -0.535 for the second.

With TATAGCTACAACCTCATGTTGT the sensor-assay potency score (higher = more potent) was 0.156.

The sequences below were run against ADAM18 in the same assay as above. Details: shRNA.

Going from TTATACTCTGCATTCTCTCTGT to TATGTGGCTGAACACAAGCTAA, the sensor-assay potency score (higher = more potent) falls from 0.461 to -1.54.

Going from TTATATGCTCAAATCTTGCTGA to TCATTTGACTTAATCTTCCGTG, the sensor-assay potency score (higher = more potent) rises from -0.162 to 0.722.

Compared with TTGAACTGGGTAAACATAGTGT, TATTCCTTCAGAACCTTCGTGG is higher in sensor-assay potency score (higher = more potent): -0.273 for the first, 0.508 for the second.

Going from TATGACTGTAATTTACTGCTAA to TTTGACTTAATCTTCCGTGGAA, the sensor-assay potency score (higher = more potent) rises from 0.177 to 0.749.

Compared with TTGATGTACAACATGGTCCAGA, TAACAGTCAATTTGAACTGGGT is higher in sensor-assay potency score (higher = more potent): -0.506 for the first, 0.214 for the second.

First: TTCATTATATGTATAAACCAAA
Second: TATAACAGTCAATTTGAACTGG
The sensor-assay potency score (higher = more potent) of the first is lower: -1.38 for the first, 0.382 for the second.

The sequences below were run against ADAP1 in the same assay as above. Details: shRNA.

First: TCTGTCAGCACAAACTTCCGGC
Second: TCTTTGAAGTACATGAGCCTGC
The sensor-assay potency score (higher = more potent) of the first is higher: 0.0597 for the first, 0.0128 for the second.

Compared with TCGTTCTGTCAGCACAAACTTC, TTGAAGTACATGAGCCTGCGGT is higher in sensor-assay potency score (higher = more potent): -1.49 for the first, -0.124 for the second.

Going from TGAAATACTTCAGAGCACCCTC to AAACAGAAACTTGCGGTCGGGC, the sensor-assay potency score (higher = more potent) falls from -0.32 to -0.903.

Going from ATTTCTGTTGAAATACTTCAGA to TAGATGAAGATGTTACGGGTGC, the sensor-assay potency score (higher = more potent) rises from -1.12 to -0.0419.

Going from TTCTGTTGAAATACTTCAGAGC to TAGGGCTCCTGCTTCTCCGGGT, the sensor-assay potency score (higher = more potent) rises from -0.664 to 0.35.

Going from TTCTGTCAGCACAAACTTCCGG to TTCACCTTGCTGACCTGGGGGA, the sensor-assay potency score (higher = more potent) rises from -0.508 to -0.267.

Each sequence was assayed against ADCYAP1 in the same assay as above. Details: shRNA.

First: TTGACAGCCATTTGTTTCCGGT
Second: TTATCCCATAGACCAGCAGGGC
The sensor-assay potency score (higher = more potent) of the first is higher: -0.424 for the first, -1.43 for the second.

With TGGGCGACATCTCTTCTCCCGG the sensor-assay potency score (higher = more potent) was -1.69.
